Laboratory results from PubChem BioAssay (NCI).
This is part of a sample that, as a whole, favours compounds with a hit. Of some 79,000 tested, about 15% had one in any assay. Active and inactive are the calls of the source. Rule as the data show it: active = growth inhibition above about 70%; inactive = the rest.

Assay: NCI Yeast Anticancer Drug Screen. Data for the sgs1 strain (AID 173);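 also: 0% = growth of vehicle-only control cultures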
Settings: S. cerevisiae sgs1 mutant, hits give high values
Experimental: Growth inhibition of yeast strains with defined genetic alterations is measured as a screen for potential anti-cancer activity. Selected strains with alterations in DNA damage repair or cell cycle control were exposed to compounds and growth inhibition was measured relative to vehicle treated controls. The strain used in this assay is sgs1

Measured: growth inhibition

CCCC/C=C/C(CC)(C(=O)OCC)C(=O)OCC
inactive: at 1.2 µM -2% | at 3.7 µM 1% | at 11.0 µM 0% | at 33.0 µM 0% | at 100.0 µM 5%

Cc1c(C2=C(Br)C(=O)N(C)C2=O)c(=O)n(C)c(=O)n1C
active: at 100.0 µM 94%
inactive: at 1.2 µM 2% | at 3.7 µM 11% | at 11.0 µM 22% | at 33.0 µM 60%

CCCCCCCCCCCCCC[N+](C)(CC(=O)[O-])Cc1ccccc1 (stereo not given)
inactive: at 1.2 µM 2% | at 3.7 µM 30%
active: at 11.0 µM 99% | at 33.0 µM 99% | at 100.0 µM 99%

Cc1cc(CO)c(O)c(CNCc2cc(C)cc(CO)c2O)c1
active: at 100.0 µM 99%
inactive: at 1.2 µM 3% | at 3.7 µM 8% | at 11.0 µM 9% | at 33.0 µM 40%

O=[N+]([O-])c1cccc2nccc(NCCCO)c12
active: at 33.0 µM 79% | at 100.0 µM 86%
inactive: at 1.2 µM 8% | at 3.7 µM 38% | at 11.0 µM 62%

c1ccc2c(c1)c1ncccc1c1nccnc21
inactive: at 1.2 µM -12% | at 3.7 µM -14% | at 11.0 µM -2% | at 33.0 µM 3% | at 100.0 µM 21%

CN(Cc1cnc2nc(N)nc(N)c2n1)c1ccc(C(=O)N[C@@H](CCC(=O)O)C(=O)O)cc1
inactive: at 1.2 µM -2% | at 3.7 µM -3% | at 11.0 µM 3% | at 33.0 µM 27% | at 100.0 µM 63%

Cc1cccc2c(C(O)CBr)cc(-c3ccc(Cl)cc3)nc12 (stereo not given)
inactive: at 1.2 µM -2% | at 3.7 µM 7%
active: at 11.0 µM 98% | at 33.0 µM 96% | at 100.0 µM 90%
